{"source": "PubChem BioAssay AID686978", "about": "(National Center for Advancing Translational Sciences (NCATS), 2013)", "note": "The campaign covered roughly 420,000 compounds. About 64,000 (15%) were called active. Roughly 27% stayed inconclusive and do not appear here. A selection follows. Unmarked numbers belong to inactive results. Calls follow the shape of the dose curve; as a rule, active = well fitted inhibition curve with a large enough effect; inconclusive = small, poorly fitted or top-dose-only effect; inactive = flat fitted curve, though single readings scatter. % is scaled to controls: 0 for no effect and ±100 for the full control effect; potency is read from the fitted curve at half-maximal effect.", "data": [{"assay": "qHTS for Inhibitors of human tyrosyl-DNA phosphodiesterase 1 (TDP1): qHTS in cells in absence of CPT; also: nearly all actives have a fitted effect of over 55% in size", "conditions": "DT40 Tdp1-/- hTDP1 cells, no CPT, ATP luminescence, 48 h; activity change, negative = growth inhibition: at 46.2 µM (top of the series)", "outline": "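No-CPT arm: Tdp1-/-;hTDP1 DT40 cells (400/well) plus compounds, incubated ≥48 hr at 37 °C. Readout CellTiter-Glo luminescence.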", "units": {"activity change, negative = growth inhibition": "%"}, "values": [{"smiles": "Cc1csc(NC(=O)CSc2nc(=O)n(CCCN(C)C)c3c2CCC3)n1", "activity change, negative = growth inhibition": 4.86}, {"smiles": "O=C(Nc1cccc([N+](=O)[O-])c1)Nn1cnnc1", "activity change, negative = growth inhibition": 15.6}, {"smiles": "CC1CCN(C(=O)CCNC(=O)c2ccccc2)CC1", "activity change, negative = growth inhibition": -1.19}, {"smiles": "CC1(C)CC(=O)C(C2=NC(C)(C)Cc3ccccc32)=C(O)C1", "activity change, negative = growth inhibition": -29.5}, {"smiles": "COc1ccccc1N(C)C(=O)c1cc(S(=O)(=O)N2CCc3ccccc32)cn1C", "Potency": "25.9 µM (active)"}, {"smiles": "COc1cccc(OCC(O)CN2CCN(CCO)CC2)c1", "note": "(configuration not stated)", "activity change, negative = growth inhibition": -8.47}, {"smiles": "O=C1[C@@H]2C(Cc3ccc(O)cc3)NC3(C(=O)Nc4ccc(F)cc43)[C@@H]2C(=O)N1c1ccc(F)cc1", "note": "(some centres not stated)", "activity change, negative = growth inhibition": -7.72}, {"smiles": "Cc1ccc(S(=O)(=O)NCC(=O)N2CCN(c3ccccn3)CC2)cc1", "activity change, negative = growth inhibition": 1.99}, {"smiles": "Cc1ccccc1N1C(=O)C2ON(c3ccccc3)C(c3ccncc3)C2C1=O", "note": "(configuration not stated)", "activity change, negative = growth inhibition": -8.98}, {"smiles": "COc1ccc(-c2noc(CSc3nnc(-c4ccccc4)n3-c3ccc(F)cc3)n2)c(OC)c1", "Potency": "20.6 µM (active)"}, {"smiles": "Cc1ccc(S(=O)(=O)N(C)C)cc1NC(=O)c1ccc(-n2cncn2)c([N+](=O)[O-])c1", "activity change, negative = growth inhibition": 2.95}, {"smiles": "O=S(=O)(Cc1nnnn1-c1ccc(Br)cc1)c1ccc(F)cc1", "activity change, negative = growth inhibition": -15.1}, {"smiles": "N#CCCN(C(=O)COC(=O)c1ccc2c(c1)OCCO2)c1ccccc1", "activity change, negative = growth inhibition": -5.69}, {"smiles": "CC1CCN(Cc2nc(-c3ccc(Cl)cc3)no2)CC1", "activity change, negative = growth inhibition": -13.3}, {"smiles": "CCOC(=O)N1CCN(C(=O)Cn2cnc3ccccc3c2=O)CC1", "activity change, negative = growth inhibition": -7.54}, {"smiles": "CC(C)C(=O)N1c2ccccc2NC2=C(C(=O)CCC2)C1c1ccc(N(C)C)cc1", "note": "(configuration not stated)", "activity change, negative = growth inhibition": -9.38}, {"smiles": "Nn1c(SCC(=O)Nc2ccc3c(c2)CCC3)nnc1C1CC1", "activity change, negative = growth inhibition": -9.41}, {"smiles": "CCOc1ccc(NC(=O)Cn2c(=O)n(CCCC(=O)NCc3ccc4c(c3)OCO4)c(=O)c3ccccc32)cc1", "activity change, negative = growth inhibition": 1.6}, {"smiles": "CCN(CC)S(=O)(=O)c1ccc(N(C)Cc2ccc(C(F)(F)F)cc2)nc1", "Potency": "13 µM (active)"}, {"smiles": "CCOc1ccc(-c2cc3c(=O)n(CC(=O)NCc4ccc(OC)cc4)ccn3n2)cc1", "activity change, negative = growth inhibition": -10.6}, {"smiles": "CCCCn1c(N)c(N(CCOC)C(=O)c2sc3ccccc3c2Cl)c(=O)[nH]c1=O", "activity change, negative = growth inhibition": 2.54}, {"smiles": "COc1cccc(CNC(=O)c2cc(=O)[nH]c3ccc(S(=O)(=O)N4CCCCC4)cc23)c1", "activity change, negative = growth inhibition": -11.7}, {"smiles": "Cc1cc(C(=O)NC2CCN(Cc3ccccc3)CC2)n[nH]1", "activity change, negative = growth inhibition": -5.37}, {"smiles": "CCOc1ccccc1CNC(=O)c1cnc2c(-c3ccc(OCC)c(OCC)c3)c(C)nn2c1C", "Potency": "11.6 µM (active)"}, {"smiles": "CCOc1ccc(NC(=O)C(CC(C)C)N2Cc3ccccc3C2=O)cc1", "note": "(configuration not stated)", "activity change, negative = growth inhibition": -20.1}, {"smiles": "Fc1c(F)c(C(F)(F)F)c(F)c(F)c1N1CCN(c2ccc3nnc(C(F)(F)F)n3n2)CC1", "Potency": "23.1 µM (active)"}, {"smiles": "Cc1ccccc1OCC(O)CN1CCN(c2ccccn2)CC1", "note": "(configuration not stated)", "activity change, negative = growth inhibition": -1.08}]}]}
